Compound activity (PubChem BioAssay)
Sampled rows, rich in hits. Any-hit rate of the full collection: about 5.9%.
AHR activator: human AHR activation; hit rate 2.5% among 320,000; activation, % at 5 µM; P35869; AHR-responsive luciferase reporter cells, luminescence; in the data active = activation above about 47%;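 also: 0% = vehicle wells and 100% = reference agonist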
GAA850 FXN act: activators of GAA850 frataxin (FXN) promoter | HEK293 lucGAA850 FXN promoter luciferase reporter, 24 h; percent of 10 µM SAHA response | activation, % at 6 µM | hit rate 0.56% among 360,000 | AID 540364;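 active = activation above the average of all compounds screened plus 3 SD, cutoff fixed separately per campaign, cut at about 7.5% in these data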;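 also: 0% = DMSO wells and 100% = 10 µM SAHA wells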
HSF1 inh: HSF1 inhibition; hit rate 0.77% among 300,000; NIH3T3-HGL HSE-luciferase, MG132-induced, luminescence 8 h; active compounds read low; activity change, negative = inhibition, % at 7.5 µM (by protocol);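 active = more than half of replicate wells show activity change below -50%, luminescence cut by over half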;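 also: luciferase reports HSF-1 transcriptional activity via heat shock element; 0% = median of DMSO wells and -100% = zero luminescence signal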
HSP90 inh: blocks HSP90-mediated luciferase refolding in reticulocyte lysate. inhibition, % at 5.6 µM. hit rate 0.91% among 290,000. Rabbit reticulocyte lysate, luciferase refolding luminescence, 3 h;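 active = inhibition above the screen-wide mean plus 3 SD, computed separately per campaign, cut at about 16% in these data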;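 also: 0% = DMSO wells and 100% = 60 µM geldanamycin wells; inhibitors lower the luminescence because luciferase stays unfolded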
NR0B1 inh: inhibits human nuclear receptor DAX1 | P51843 | HEK293 Gal4-DAX1 luciferase reporter, luminescence | inhibition, % at 6.75 µM | hit rate 0.99% among 340,000 | AID 504766;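 active = inhibition above the mean over all tested compounds plus 3 SD, cut at about 4.2% in these data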;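 also: 0% = DAX1-transfected cells with DMSO and 100% = empty-vector control cells with DMSO; inhibition shows as a rise in luminescence from relieved DAX1 repression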
Target sequence (P51843 207-470 limits assumed): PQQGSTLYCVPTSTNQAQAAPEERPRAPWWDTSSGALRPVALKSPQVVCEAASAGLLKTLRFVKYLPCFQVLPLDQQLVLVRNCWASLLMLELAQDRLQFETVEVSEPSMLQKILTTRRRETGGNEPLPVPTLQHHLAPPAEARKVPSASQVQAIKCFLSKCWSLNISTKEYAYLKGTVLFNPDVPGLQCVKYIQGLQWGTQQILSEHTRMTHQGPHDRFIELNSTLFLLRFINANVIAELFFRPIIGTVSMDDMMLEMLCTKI
HSF1 activator: increases HSF-1 driven luciferase reporter signal | NIH3T3-HGL HSF-1 luciferase reporter, MG132, 8 h; 100% = twice DMSO control signal | activation, % at 9 µM | hit rate 1.7% among 300,000;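 active = mean replicate activation of at least 50% with a set share of replicates each reaching 50%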;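 also: 0% = median of the neutral control wells and 100% = twice that signal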
The depositor's hits bear a star; ? = inconclusive; · = no result given.

SMILES | AHR activator | GAA850 FXN act | HSF1 inh | HSP90 inh | NR0B1 inh | HSF1 activator
COc1ccc(-c2csc(NCc3ccco3)n2)cc1C | 3 | 7 | 1 | 5 | 0 | 1
O=C(CSc1nnc(NC(=O)C2CC2)s1)Nc1cccc(F)c1 | 4 | 3 | 0 | 0 | 0 | 12
O=c1[nH]n(CC2COC3(CCCCC3)O2)c(=O)c2ccccc12 (stereo unspecified) | 1 | 6 | 39 | -1 | 1 | 63*
COc1ccccc1-c1nc(C#N)c(N2CCN(Cc3ccccc3)CC2)o1 | 2 | 0 | 17 | 0 | -2 | 40
CSc1ncccc1C(=O)OCC(=O)NC1CC1 | · | 1 | · | · | -1 | ·
COCCCNC(=O)c1cc(Nc2ccc(OC)cc2OC)nc2ccccc12 | 2 | 0 | 2 | 1 | 0 | 5
N#Cc1ccccc1OCC(=O)Nc1nnc(C2CC2)s1 | 64* | -1 | · | · | 0 | ·
COc1ccc2c(=O)c(N3C(=O)c4ccccc4C3=O)coc2c1 | 4 | -1 | -8 | 4 | 2 | -11
Clc1nc2c(-c3ccccc3)nnn2c2ccccc12 | 52* | 6 | 58 | 4 | 1 | ?
CCC(CO)Oc1cc(NC(=O)Cc2ccccc2F)c2ncn(C(C)C)c2c1 (stereo unspecified) | 1 | -1 | · | · | 0 | ·
O=C(CN1C(=O)NC2(CCOc3ccccc32)C1=O)NCCc1ccc(F)cc1 (stereo unspecified) | 3 | 0 | · | · | 0 | ·
Cc1ccc(NS(=O)(=O)c2cc(C(=O)N3CCc4ccccc4C3)ccc2Cl)cc1 | 1 | -1 | 31 | -1 | 0 | 67*
O=C(COC(=O)c1ccc2ncsc2c1)NCc1ccccc1Cl | -1 | -1 | · | · | 0 | ·
CCn1c(=O)c(CCC(=O)N2CCN(c3ccccn3)CC2)c(C)c2c(C)nn(-c3cccc(C)c3)c21 | -1 | 0 | -3 | -4 | 0 | 2
COc1ccc(NS(=O)(=O)c2cccc(C(=O)NNC(=O)CN3C(=O)NC(C)(C)C3=O)c2)cc1 | 1 | 1 | -1 | · | 0 | -14
S=C(NCc1ccccn1)Nc1cccc(Cl)c1 | 5 | 1 | 28 | -3 | 1 | 60*
Cc1ccc(C(=O)Nc2nc(-c3ccc4c(c3)OCCO4)cs2)o1 | · | 0 | · | · | 2 | ·
Cc1ccc(NCC(=O)N/N=C/c2cc3ccccc3nc2Cl)cc1 | 60* | 1 | -11 | 1 | 1 | -13
COc1cccc(/C=C(/C#N)c2ccc(F)cc2)c1OCc1cccc(C(=O)O)c1 | 4 | 4 | 3 | 2 | -1 | 14
CCN(CC)S(=O)(=O)c1ccc(C(=O)/C=C/c2ccc(-c3ccc([N+](=O)[O-])cc3)o2)cc1 | 6 | 1 | 0 | 13 | 2 | -5
COCCCNC(=O)CCCn1c(=O)c2ccccc2n(CC(=O)Nc2c(C)cccc2C)c1=O | -1 | 0 | -1 | 3 | 0 | 16
Cc1cccc(C(=O)Nc2nnc(SCC(=O)NCc3ccco3)s2)c1 | 37 | 1 | 21 | 4 | 1 | 16
CC(=O)c1cccc(NC(=O)CSc2ncc(C(=O)Nc3ccccc3)c(=O)n2C)c1 | 13 | 4 | 6 | · | 0 | 24
C/C(=C\C(=O)c1ccccc1)Nc1ccc2c(c1)OCO2 | 47* | 0 | 6 | 2 | 1 | 33
CCN(CCCNC(=O)C1CCC(=O)N1Cc1ccc(C)cc1)c1cccc(C)c1 (stereo unspecified) | 3 | -2 | 59 | 2 | 0 | 85*
SMILES | AHR activator | GAA850 FXN act | HSF1 inh | HSP90 inh | NR0B1 inh | HSF1 activator
COc1ccc(/C=N\NC(=O)c2ccccc2F)cc1COc1ccc(F)cc1F | 14 | -3 | -6 | 1 | 0 | -16
Cc1cccc(NC(=O)Nc2cnccn2)c1 | 39 | 2 | 1 | 4 | 0 | -5
O=[N+]([O-])c1ccc(-c2nc(C(Cl)Cl)c3ccccc3n2)cc1 | 75* | -1 | 65 | -2 | -2 | 115*
O=C(NCC(c1cccs1)N1CCOCC1)c1cc([N+](=O)[O-])cc([N+](=O)[O-])c1 (stereo unspecified) | -3 | 0 | -1 | 3 | -1 | 12
N/C(=N\OC(=O)COc1ccc(Cl)cc1Br)c1cccnc1 | 10 | 2 | 39 | 2 | 1 | 42
CCN(CCCNC(=O)CCc1nc(-c2ccc(C)cc2)no1)c1cccc(C)c1 | 2 | 1 | 57 | -2 | -1 | 59*
Cc1nc(Nc2ccc(Cl)cc2)c2oc3ccccc3c2n1 | 78* | 0 | -4 | 2 | -1 | 16
Cc1cc(N)n2ncc(-c3ccc(F)cc3)c2n1 | 45 | 5 | 21 | -2 | -1 | 32
N=c1sccn1CC(=O)Nc1ccc(Cl)cc1[N+](=O)[O-] | -1 | 1 | -3 | 0 | 4.4* | -9
O=C(NCc1nc2ncc(Br)cc2[nH]1)c1ccccc1 | 78* | 1 | 6 | 0 | 0 | 8
COc1cc(/C=C(\C#N)c2ccccn2)ccc1OCc1ccc(Cl)cc1 | -4 | 0 | 18 | 5 | 3 | 68*
COc1ccc(-c2noc(CCN3C(=O)c4ccccc4C3=O)n2)cc1OC | -13 | -1 | 43 | -3 | -1 | 87*
c1ccc2sc(-c3ccncc3)nc2c1 | 4 | 4 | · | 2 | 1 | ·
COc1ccccc1NC(=O)c1nnn(CC(=O)Nc2ccccc2)c1N | 47* | 2 | 5 | 2 | -1 | 24
COC(=O)c1ccc(CNC(=O)COC(=O)COc2ccc(OC)cc2)cc1 | 0 | -3 | -68* | -5 | 2 | -73
Cc1ccccc1OCc1nnc2n1CC(C)S2 (stereo unspecified) | 1 | -1 | -6 | -2 | 4.6* | -4
O=C1C(O)=C(O)C(=O)c2ccccc21 | 15 | -2 | · | · | 0 | ·
Cc1cccc(NC(=O)CNC(=O)c2ccc3c(c2)OCO3)n1 | 50* | 1 | -2 | · | 0 | 0
CC(C)COC(=O)n1c(SCC(=O)N(C)C)nc2ccccc21 | -10 | 0 | 9 | -4 | 1 | -1
N#C/C(=C(/O)c1cccs1)c1nc2ccccc2[nH]1 | 54* | 2 | 21 | 3 | 2 | 26
O=C(CNC(=O)c1ccc(OC(F)F)cc1)Nc1cccc(S(=O)(=O)N2CCCC2)c1 | 4 | -1 | -1 | · | 0 | -4
Cc1ccc(NC(CC(=O)c2ccccc2)C(=O)O)cc1Cl (stereo unspecified) | 24 | 4 | 4 | 5 | 5.4* | 3
COc1cc(N/C(N)=N/c2nc(C)cc(C)n2)cc(OC)c1 | 65* | -2 | -4 | 1 | 1 | 6
CCOC(=O)C(=CNc1nc(-c2ccc3ccccc3c2)cs1)C(=O)OCC | 0 | 1 | 0 | 3 | 0 | 21
COc1cc(-c2cc(=O)c3ccccc3o2)ccc1O | 77* | 6 | 13 | 0 | 2 | 15
CCc1ccccc1NC(=O)CN(C)C(=O)Cn1cc(C(F)(F)F)cc(Cl)c1=O | -1 | 0 | 2 | -2 | 2 | 6
CCN(CC)c1ccc(/C=N/NC(=O)C(O)(c2ccccc2)c2ccccc2)o1 | -1 | · | 164 | -1 | · | 281*
CC(C)(C)c1csc(N/N=C/c2ccc(O)cc2)n1 | 72* | 6 | 16 | -3 | -1 | 44
COc1ccc(OC(=O)c2cccc(S(=O)(=O)N3CC(C)OC(C)C3)c2)cc1 (stereo unspecified) | -1 | 1 | · | · | -1 | ·
